A selection: hits, their analogues and other compounds. The true share with any hit is near 6.5%.
HCMV inh: human cytomegalovirus inhibition; HFF cells, HCMV-luciferase reporter, 72 h; stronger effect = lower value; activity change, negative = inhibition, % at 57.5 µM; hit rate 4.5% among 410,000; AID 1259415; in the data active = activity change below about -60%; inconclusive = no clear call, values can overlap the other calls; inactive = above about -39%
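After 16 h attachment at 37C, HFF cells received test compound and HCMV-luciferase (1 PFU/cell); reporter luminescence read 72 h later, data normalized against buffer-only and known inhibitor Salinomycin.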
Lassa entry inh: Lassa virus entry inhibition; AID 540256; Lassa virus pseudotype entry inhibition, cell reporter; Potency, µM (highest dose often 37.9 µM), inactives show at the top dose activity change, negative = inhibition, actives largely listed as inhibitors; hit rate 1.2% among 300,000; calls by dose curve; tested in HEK293 cells; note: potency is the fitted concentration of half-maximal effect; nearly all actives have a fitted effect of over 50% in size
MARV entry inh: inhibitors of Marburg virus binding or cell entry; Marburg virus pseudotyped entry inhibition, cell reporter; Potency, µM (titrated, usually from 37.8 µM), for the others: top-dose activity change, negative = inhibition, usual class: inhibitors; hit rate 1.8% among 300,000; calls by dose curve; tested in HEK293 cells; note: potency is the fitted concentration of half-maximal effect
VACV mCherry inh: inhibitors of vaccinia virus infection (mCherry reporter signal); hit rate 0.63% among 310,000; AID 720579; Potency, µM (top dose mostly 36.5 µM), inactives show at the highest dose activity change, negative = inhibition, most hits filed as inhibitors; Vaccinia virus mCherry reporter infection, fluorescence; calls by dose curve; tested in A549 cells; note: potency is the fitted concentration of half-maximal effect; nearly all actives have a fitted effect of over 35% in size
Vaccinia Venus: inhibitors of vaccinia virus (Venus reporter). hit rate 0.46% among 330,000. Potency, µM (series often up to 36.5 µM), without a hit: at the highest dose activity change, negative = inhibition, hits mostly inhibitors. AID 720580. Vaccinia virus Venus reporter expression, fluorescence; calls by dose curve; tested in A549 cells; note: potency is the fitted concentration of half-maximal effect; nearly all actives have a fitted effect of over 30% in size
FMDV antiviral: blocks foot and mouth disease virus. FMDV antiviral cell-based qHTS. Potency, µM (doses to about 57.9 µM), for the others: top-dose activity change, negative = inhibition, hits mostly inhibitors. hit rate 1.2% among 410,000. AID 1159524; calls by dose curve; tested in HEK293T cells; note: read-out not given here; potency is the fitted concentration of half-maximal effect; nearly all actives have a fitted effect of over 45% in size
Active calls of the source: *; [ ] = remark or other dose. % is set by controls: 0 for no effect and ±100 for the full control effect.

How did COc1ccc(-c2cc(C(=O)N3CCCCCC3)c3ccccc3n2)cc1 do in these assays?
HCMV inh: -15; Lassa entry inh: 17%; MARV entry inh: -11%; VACV mCherry inh: inconclusive; Vaccinia Venus: -23%; FMDV antiviral: 22%

Results for COCCCNC(=O)c1ccc2nc(Cc3ccc(OC)cc3)oc2c1 ?
HCMV inh: 140; Lassa entry inh: inconclusive; MARV entry inh: inconclusive; VACV mCherry inh: -16%; Vaccinia Venus: -15%; FMDV antiviral: 9%

How did CC(C)=CCCC(C)=CCN1C(=O)[C@@]2(C[C@@H](C)C[C@@H](C)O2)c2ccccc21 do in these assays?
MARV entry inh: -7%[14.2 µM]

How did CC(=O)N1CCN(Cc2nc3cc(NC(=O)c4cccc(Br)c4)ccc3n2C)CC1 do in these assays?
HCMV inh: -73*; Lassa entry inh: -24%; MARV entry inh: inconclusive; VACV mCherry inh: inactive[7.34 µM]; Vaccinia Venus: -11%[7.34 µM]; FMDV antiviral: inconclusive

Results for CC(C)(C)c1ccc(S(=O)(=O)N2CCN(C(=O)C3CCC3)CC2)cc1 ?
HCMV inh: -20; Lassa entry inh: inconclusive; MARV entry inh: 4.5µM*; VACV mCherry inh: inactive; Vaccinia Venus: -13%; FMDV antiviral: inconclusive

How did CC(=O)n1cc(N(C(=O)CCl)c2ccccc2)c2ccccc21 do in these assays?
HCMV inh: -98*; Lassa entry inh: inconclusive; MARV entry inh: inconclusive; VACV mCherry inh: -20%; Vaccinia Venus: -12%; FMDV antiviral: 14µM*

What do the screens show for `COc1ccc(C(=O)Nc2ccc(C)c(S(=O)(=O)N3CCCCCC3)c2)cc1`?
HCMV inh: -65*; Lassa entry inh: inconclusive; MARV entry inh: inconclusive; VACV mCherry inh: inconclusive; Vaccinia Venus: inconclusive; FMDV antiviral: 20µM*

What do the screens show for `COc1ccc(CN2CCN(S(=O)(=O)c3ccc(F)cc3)CC2)cc1OC`?
HCMV inh: -60*; Lassa entry inh: -24%; MARV entry inh: -1%; VACV mCherry inh: -9%; Vaccinia Venus: -17%; FMDV antiviral: -30%

How did CC1CCCN(c2ccc(C(=O)NCc3cccs3)cn2)C1 (configuration not stated) do in these assays?
HCMV inh: -2; Lassa entry inh: 10µM*; MARV entry inh: 12%; VACV mCherry inh: -5%; Vaccinia Venus: -26%

How did COc1cc(C(=O)NC2CCN(C)CC2)ccc1Nc1ncc2c(n1)N(C1CCCC1)CCC(=O)N2C(C)C do in these assays?
VACV mCherry inh: inconclusive; Vaccinia Venus: inconclusive; FMDV antiviral: -1%

Results for Cc1cn2c(=O)cc(COc3ccc(NC(=O)COc4ccccc4)cc3)nc2s1 ?
HCMV inh: 10; Lassa entry inh: -4%[46.1 µM]; MARV entry inh: 23%[46.1 µM]; VACV mCherry inh: -1%; Vaccinia Venus: -7%; FMDV antiviral: 7%

Results for CC(C)C(c1nnnn1Cc1ccc(F)cc1)N1CCN(Cc2ccc3c(c2)OCO3)CC1 (configuration not stated) ?
HCMV inh: -5; Lassa entry inh: inconclusive; MARV entry inh: 13µM*; Vaccinia Venus: inconclusive; FMDV antiviral: inconclusive

How did N#CC1=C(N)NC(SCc2ccc(Cl)cc2)=C(C#N)C12CCCCC2 do in these assays?
HCMV inh: 37; Lassa entry inh: inconclusive; MARV entry inh: 11µM*; Vaccinia Venus: inconclusive; FMDV antiviral: 0%

How did COc1ccc(Nc2ncnc3ccc(C)cc23)cc1 do in these assays?
HCMV inh: -72*; FMDV antiviral: 15%

How did Cc1ccc(/C(N)=N/OC(=O)c2ccc(C)cc2Cl)cc1 do in these assays?
HCMV inh: -79*; Lassa entry inh: inconclusive; MARV entry inh: inconclusive; VACV mCherry inh: -6%; Vaccinia Venus: -10%; FMDV antiviral: inconclusive

How did Cc1nc2ccccc2c(N)c1C(=O)/C=C/c1ccccc1 do in these assays?
HCMV inh: -99*; Lassa entry inh: 10µM*; MARV entry inh: inconclusive; VACV mCherry inh: 16µM*; Vaccinia Venus: inconclusive; FMDV antiviral: 18µM*

Results for CCCC(=O)Nc1nnc2n1CCS2 ?
HCMV inh: 2; Lassa entry inh: -26%[46.1 µM]; VACV mCherry inh: 10%; Vaccinia Venus: 3%; FMDV antiviral: 15%

Results for CCC(C)c1ccccc1NC(=O)COc1ccc(-c2nnco2)cc1 (configuration not stated) ?
HCMV inh: -17; Lassa entry inh: 4%; MARV entry inh: inconclusive; VACV mCherry inh: -6%; Vaccinia Venus: -17%; FMDV antiviral: -4%

What do the screens show for `CC(=O)[C@]1(O)Cc2c(O)c3c(c(O)c2[C@@H](O[C@H]2C[C@H](N)[C@H](O)[C@H](C)O2)C1)C(=O)c1c(O)cccc1C3=O`?
Lassa entry inh: 0.16µM*; MARV entry inh: 0.056µM*

How did C=C(c1ccccc1)[C@H](C#N)C1CCCC1 do in these assays?
HCMV inh: 15

What do the screens show for `Cc1ccc(S(=O)(=O)N2CCN(C(=O)C3CCN(c4ncnc5sc(C)c(C)c45)CC3)CC2)c(C)c1`?
HCMV inh: -80*; FMDV antiviral: 20µM*

Results for CCn1cc(C(=O)N(C)c2ccc(C(C)C)cc2)c2cc(OC)c(OC)cc2c1=O ?
HCMV inh: -17; Lassa entry inh: -19%[46.1 µM]; MARV entry inh: -13%[46.1 µM]; VACV mCherry inh: -20%; Vaccinia Venus: -23%; FMDV antiviral: -12%

Results for Cc1cnc(NC(=O)c2ccc3c(c2)OCCO3)s1 ?
HCMV inh: -80*; FMDV antiviral: 10µM*

Results for Cc1ccc(N2CC(C(=O)Nc3nccs3)CC2=O)cc1Cl (configuration not stated) ?
HCMV inh: -91*; Lassa entry inh: -2%; MARV entry inh: 4%; FMDV antiviral: 11%

What do the screens show for `CCOC(=O)C1CCCN(C(=O)c2ccc3c(c2)sc2nc(-c4ccc(C)cc4C)cn23)C1` (configuration not stated)?
Lassa entry inh: 1%[46.1 µM]; VACV mCherry inh: -6%; Vaccinia Venus: -10%; FMDV antiviral: inconclusive

How did CCOC(=O)c1c(C)oc2nc(C)nc(N3CCN(c4cccc(C(F)(F)F)c4)CC3)c12 do in these assays?
HCMV inh: -64*; Lassa entry inh: -14%[46.1 µM]; VACV mCherry inh: -21%; Vaccinia Venus: -26%; FMDV antiviral: inconclusive

Results for CC(C)(C)c1ccc(CSc2cnn(C(C)(C)C)c(=O)c2Cl)cc1 ?
HCMV inh: -78*; VACV mCherry inh: -17%; Vaccinia Venus: inconclusive; FMDV antiviral: inconclusive

What do the screens show for `NC(=O)c1nsc(C(=O)N(c2ccccc2F)C(C(=O)NCc2ccc(F)cc2)c2ccc(O)cc2)c1N` (configuration not stated)?
HCMV inh: -102*; Lassa entry inh: inconclusive; MARV entry inh: inconclusive; VACV mCherry inh: -29%; Vaccinia Venus: -12%; FMDV antiviral: -13%
